Compound activity: PubChem BioAssay, several laboratories
AI-2 QS modul = modulates the Vibrio harveyi AI-2 quorum sensing system; Vibrio harveyi JMH597 AI-2 luminescence/OD600 ratio, 9 h; active compounds read low; strain lacks LuxN and CqsS sensors; 0 = neutral-control median; activity change, % at 7.5 µM; 300,000 tested, 0.4% active; in the data active means activity change below about -75%, passing the limit was not always enough; inconclusive means no clear call, values can overlap the other calls;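 further: luminescence divided by OD600 gain over 9 h not by final OD600 alone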
PHOSPHO1 inh = PHOSPHO1 (human) inhibition; Q8TCT1; recombinant PHOSPHO1, absorbance phosphatase assay; inhibition, % at 13.3 µM; 290,000 tested, 1.1% active; AID 1565; in the data active means inhibition above about 60%
Target sequence (Q8TCT1 whole entry, looked up): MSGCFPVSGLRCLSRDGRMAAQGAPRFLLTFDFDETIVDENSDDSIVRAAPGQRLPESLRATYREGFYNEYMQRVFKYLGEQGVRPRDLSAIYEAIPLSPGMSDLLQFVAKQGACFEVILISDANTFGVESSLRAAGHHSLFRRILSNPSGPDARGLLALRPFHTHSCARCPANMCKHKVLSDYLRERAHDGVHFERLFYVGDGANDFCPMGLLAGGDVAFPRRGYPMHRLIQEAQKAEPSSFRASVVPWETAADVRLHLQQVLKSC
eIF4H FP inh = inhibitors of RNA binding by human eIF4H. AID 2012. inhibition, % at 35 µM. Q15056. eIF4H fluorescence polarization binding assay. 290,000 tested, 0.94% active;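 further: calls also rest on retests at 20 µM and on dose response follow-up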
PABP FP inh = blocks human PABP binding to poly(A) RNA | P11940 | fluorescence polarization | calls only at 35 µM | 290,000 tested, 1% active;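 further: calls also rest on retests at 20 µM and on dose response follow-up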
MLLE-PAM2 inh = inhibitors of microRNA-mediated deadenylation, human PABP1 MLLE binding; P11940; GST-MLLE / FITC-PAM2 fluorescence polarization; inhibition, % at 20 µM; 360,000 tested, 0.36% active; in the data active means inhibition above about 35%, passing the limit was not always enough;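 further: plate controls were DMSO wells with GST-MLLE for no effect and wells lacking GST-MLLE protein for full effect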
ABCB6 inh 2 = inhibitors of human ABC transporter ABCB6; Q9NP58; K562-ABCB6 porphyrin accumulation, flow cytometry, 1 h; active compounds read low; fluorescence ratio to DMSO, % at 10 µM; 360,000 tested, 0.19% active;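 active means fluorescence ratio to DMSO below 75%, the collection mean minus 3 SD; inconclusive means too few cells collected in the well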;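 further: signal is porphyrin accumulated inside mitochondria; 100% equals median channel fluorescence of DMSO control wells; lower ratio means ABCB6 inhibition with less porphyrin fluorescence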
JMH597 growth rt = retest: blocks Vibrio harveyi JMH597 growth | shares compounds with AI-2 QS modul | OD600 absorbance, 9 h; lacks LuxN and CqsS sensors | growth inhibition, % at 7.5 µM | 750 tested, 1% active;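 active means every replicate shows growth inhibition above 50%; inconclusive means at least half, but not all, replicates pass that cutoff; inactive means fewer than half of replicates pass it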
BB721 lum counter = retest counter-screen: lowers luminescence of constitutive-QS Vibrio harveyi BB721; shares compounds with AI-2 QS modul; 9 h; inhibition, % at 7.5 µM; 750 tested, 95% active; AID 2727;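 active means inhibition above about 80% in every replicate, not just on average, limit read from the data; inconclusive means at least half of replicates past the limit, but not all; inactive means fewer than half of replicates past the limit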
BB721 growth = retest Vibrio harveyi BB721 growth inhibition | growth inhibition, % at 7.5 µM | 750 tested, 3% active | OD600 absorbance, 9 h | shares compounds with AI-2 QS modul;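 active means every replicate shows growth inhibition above 50%; inconclusive means at least half but not all replicates above 50% inhibition; inactive means under half of replicates above 50% inhibition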
AI-2 QS JMH597 = Vibrio harveyi AI-2 signaling luminescence modulation – JMH597 strain, confirmation | AID 2736 | 750 tested, 97% active | inhibition, % at 7.5 µM | shares compounds with AI-2 QS modul | Vibrio harveyi JMH597 AI-2 quorum sensing luminescence, 9 h; luxN and CqsS knockout, AI-2 only;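 active means every replicate shows more than 75% inhibition of signal versus neutral control wells; inconclusive means half to three quarters of replicates exceed 75% inhibition; inactive means fewer than half of replicates exceed 75% inhibition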
Numbers without * were called inactive; i = inactive; u = inconclusive; x = no result given. Rows were chosen to be rich in hits. Some 2.6% of all compounds tested hit in one or more screens of this group. Unless noted, how the calls were made is not given here.

SMILES	AI-2 QS modul	PHOSPHO1 inh	eIF4H FP inh	PABP FP inh	MLLE-PAM2 inh	ABCB6 inh 2	JMH597 growth rt	BB721 lum counter	BB721 growth	AI-2 QS JMH597
O=C(Nc1cc(-c2ccccc2)[nH]n1)c1ccc(Cl)cc1	-82*	27	-6	i	-2	99	16	96*	22	96*
O=C(NCc1ccccc1)c1cc(C2CCCCN2C(=O)c2ccccc2)on1 (centres undefined)	x	x	x	x	9	101	x	x	x	x
N/C(=N\OC(=O)Cc1ccc(Cl)cc1)c1ccccn1	-87*	-7	-5	i	6	105	2	91*	5	93*
NCCSC1CC(=O)N(c2ccc(Cl)c(Cl)c2)C1=O (centres undefined)	-80*	34	7	i	15	101	3	90*	34	94*
COC(=O)C(C)N1C(=O)S/C(=C\c2cc(C)n(-c3ccccn3)c2C)C1=O (centres undefined)	9	24	119	i	-84	102	x	x	x	x
CCCNC(=O)C1(C)CCCN(Cc2ccccc2N(C)C)C1 (centres undefined)	x	x	x	x	-7	96	x	x	x	x
Cc1ccc(NC(=O)CCc2ccc(C)o2)cc1	u	14	0	i	-1	99	23	87*	2	92*
CN(C)CCCn1c(N)c(C#N)c2nc3ccccc3nc21	17	27	u	u	67	114	x	x	x	x
COc1ccc(NC(=O)C2CCCNC2=O)cc1 (centres undefined)	9	28	-11	i	6	104	x	x	x	x
Cc1ccc(NC(=O)CCCC2CCCCC2)c(O)c1	-91*	23	0	i	6	105	-16	97*	1	98*
CO/N=C\CC(=O)Nc1ccc(Oc2ccccc2)cc1	-80*	28	16	i	-23	96	12	84*	-3	91*
CCOc1ccc2nc(S(=O)(=O)NC(=O)C3(C)CCN3C(=O)CCc3cccs3)sc2c1 (centres undefined)	x	x	x	x	1	101	x	x	x	x
O=C(CO/N=C/c1ccc2c(c1)OCO2)Nc1cccc(Br)c1	-89*	-15	-1	i	-2	87	13	98*	29	98*
COc1ccc(-c2oc3c(c2C#CC2(O)CCCCC2)C(OC)CCC3)cc1 (centres undefined)	x	x	x	x	x	100	x	x	x	x
COc1ccccc1N1CCN(C(=O)c2cccc(N3C(=O)NC4CC3(C)Oc3c(OC)cccc34)c2)CC1 (centres undefined)	-83*	17	-7	i	-17	103	-7	-5	-14	6
Cc1cccc(OCCCC(=O)Nc2ccc3c(c2)OCO3)c1	17	11	5	i	3	96	x	x	x	x
CCN(CC)c1ccc(N=C2C=CC(=O)C=C2NC(C)=O)cc1	x	x	x	x	11	143	x	x	x	x
O=[N+]([O-])c1ccc(NCCCNS(=O)(=O)c2ccccc2)cc1	u	8	0	i	12	104	11	97*	6	97*
CC(=O)NC(c1ccccc1)c1nc(-c2cccc(C#N)c2)cs1 (centres undefined)	x	x	x	x	6	96	x	x	x	x
COc1ccc(-c2noc(CCc3ccccc3)n2)cc1	u	-17	-16	i	-13	99	26	94*	-27	97*
Cc1cc(NS(=O)(=O)c2ccc(NC(=O)COc3ccc(Cl)cc3)cc2)no1	-87*	-11	3	i	-8	96	16	93*	14	91*
Cc1ccc(Cc2c(-c3ccc(F)cc3)nc3c(C)cc(Br)cn23)cc1	x	x	x	x	-7	92	x	x	x	x
C[C@H]1CN([C@@H](C)CO)C(=O)c2cc(Br)cnc2O[C@@H]1CN(C)C(=O)Nc1ccc(C(F)(F)F)cc1	x	x	x	x	7	96	x	x	x	x
COc1cccc(NC(=O)CN2C(=O)NC(c3ccccc3)(c3ccccc3)C2=O)c1	-93*	6	-4	i	6	100	8	93*	10	97*
Clc1cccc(OCc2nc(-c3ccncc3)no2)c1	-88*	42	7	i	-6	101	10	96*	-11	97*
SMILES	AI-2 QS modul	PHOSPHO1 inh	eIF4H FP inh	PABP FP inh	MLLE-PAM2 inh	ABCB6 inh 2	JMH597 growth rt	BB721 lum counter	BB721 growth	AI-2 QS JMH597
O=C(NCCN1CCOCC1)c1ccc(Cl)c([N+](=O)[O-])c1	u	45	4	i	-3	104	4	-6	-16	5
COc1ccccc1C(=O)Nc1ccnn1C1CCN(C/C=C/c2ccccc2)CC1	12	28	12	i	-2	97	x	x	x	x
COc1ccc(C(=O)CSc2ccc(-c3ccccc3)nn2)cc1	-4	-41	-12	i	5	100	x	x	x	x
CS(=O)(=O)n1c2ccccc2c(=O)n1-c1ccccc1CCl	x	x	x	x	15	99	x	x	x	x
Cc1cccc(NC(=O)NCc2ccc3c(c2)OCO3)c1	-87*	58	-2	i	3	96	-15	96*	12	96*
CN1CC(=O)N(CC(=O)Nc2cc(Cl)cc(Cl)c2)C1=O	-94*	4	2	i	-11	102	-10	98*	17	99*
N#C/C(=C\c1cccn1S(=O)(=O)c1ccccc1)S(=O)(=O)c1ccc(F)cc1	x	x	x	x	3	100	x	x	x	x
Clc1cccc(CSc2nc3ccncc3[nH]2)c1	-89*	-9	-2	i	-23	94	-38	96*	-33	96*
CC(=O)Nc1ccc(C(=O)OCc2ccc(Cl)cc2)cc1	-91*	-41	1	i	7	103	-12	97*	58*	96*
CCn1c2ccccc2c2cc(NC(=O)c3ccc(=O)oc3)ccc21	-30	19	u	u	-34	116	x	x	x	x
O=C(Nc1ccc2c(c1)OCO2)c1ccc2nc([C@@H]3O[C@H](CO)[C@H](O)[C@H](O)[C@H]3O)[nH]c2c1	x	x	x	x	-3	97	x	x	x	x
CC1(C(=O)NS(=O)(=O)c2cccc(Cl)c2)CCN1C(=O)Cc1ccc(Cl)cc1Cl (centres undefined)	x	x	x	x	-13	95	x	x	x	x
Cc1ccc(OCc2cc(C(=O)N(C)Cc3cc(C4CC4)n[nH]3)no2)cc1C	-81*	16	-6	i	-4	112	25	85*	36	90*
C/C(=N\NC(=O)c1ccc(NS(=O)(=O)c2cccs2)cc1)c1ccc(Cl)cc1	26	10	1	i	-4	104	x	x	x	x
COc1ccc(SCC(O)Cn2c3ccccc3c3ccccc32)c(OC)c1 (centres undefined)	x	x	x	x	x	98	x	x	x	x
COc1ccc(NS(=O)(=O)c2ccc(N3C(=O)CCC3=O)cc2)cc1	14	-2	-2	i	-10	101	x	x	x	x
O=C(N/N=C/c1c(F)cccc1Cl)C1CC1	21	29	0	i	2	105	x	x	x	x
